Source: PubChem BioAssay (NCI)
Compounds without any hit were thinned out: in the full panel of roughly 83,000, 20% have a hit.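 For each line, cells grew in 96-well plates with the test compound present at a single concentration for 48 hours.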 Activity calls are given as the source filed them. How the source made its calls: active means growth percent below 10; inactive means the rest.

test system: HOP-92 NSCLC; assay: NCI-60 one-dose screen, 48 h (100 = growth as untreated, 0 = no growth, -100 = all killed); details: 10 µM

Row | SMILES | growth
1 | NC(=O)c1cccc(-n2ccc3cc(NC(=O)Nc4ccc(N5CCOCC5)c(C(F)(F)F)c4)ccc32)n1 | -16.5% (active)
2 | COc1ccc([C@H]2c3[nH]c4ccccc4c3C[C@H]3C(=O)N(C4CCN(Cc5c(Cl)cccc5Cl)CC4)CC(=O)N23)c(OC)c1 | 79.4% (inactive)
3 | COc1ccc2c(c1)c(-c1cc(N)n3nc(-c4cn(C)c5ccc(OC)cc45)cc3n1)cn2C | 86.8% (inactive)
4 | C[C@@H](Nc1c(C#N)cnc2ccc(-c3cnc(Cl)c(NS(C)(=O)=O)c3)cc12)c1ccccc1 | -14.5% (active)
5 | O=C(NCc1ncc[nH]1)c1ccc(-c2nc3ccc4[nH]ncc4c3c3c2CCCC3)cc1 | -7.23% (active)
6 | O=c1[nH]c2ccccc2cc1CSc1ccccc1Nc1nccc(-c2ccc(Cl)cc2)n1 | 83.5% (inactive)
7 | Cn1ccnc1C(=O)/C=C/c1ccc(NC(=O)c2c(F)c(F)c(F)c(F)c2F)cc1 | 123% (inactive)
8 | Cn1cc(CNc2nc3ccc(OC/C(=C/F)CN)cc3o2)ccc1=O | 108% (inactive)
9 | COc1ccc(/C(N)=N/C(N)=N/c2nc3ccccc3s2)cc1 | 85.5% (inactive)

test system: NCI-H522 lung; assay: as above; details: 10 µM unless noted

Row | SMILES | growth
10 | COc1cc2oc(-c3cccc(NC(=O)c4cc(N)ccc4Cl)c3)cc(=O)c2c(OC)c1OC | 101% (inactive)
11 | CC(C)(C)n1cc(-c2ccnc(NCCCNS(=O)(=O)c3cccc(F)c3)n2)c(-c2ccc(Cl)c(O)c2)n1 | 89.9% (inactive)
12 | COc1cccc2cc(-c3cc4ccccc4[nH]3)/c(=N\NC(=O)c3ccc(Cl)cc3)oc12 | 18.7% (inactive)
13 | O=C(CN1CCN(c2cc(=O)n(-c3ccccc3)c3ccccc23)CC1)Nc1nc(-c2ccccc2)cs1 | 66.5% (inactive)
14 | CC(Nc1c(C#N)cnc2ccc(-c3cnc(N)nc3)cc12)c1ccccc1 (stereo not given) | 7.27% (active)
15 | CNC1CCc2c(sc(NC(=O)c3ccc(C(C)(C)C)cc3)c2C(N)=O)C1 (stereo not given) | 61.6% (inactive)
16 | COc1cc(OC)cc(C(=O)Nc2cccc(C#Cc3cccc4[nH]nc(N)c34)c2)c1 | 2.45% (active)
17 | COc1c(N2CC3CCCNC3C2)c(F)cc2c(=O)c(C(=O)N/N=C/c3ccccc3)cn(C3CC3)c12 (stereo not given) | 109% (inactive)
18 | COc1ccccc1-n1cc(C#N)c(N)c1C(=O)c1ccc(Br)cc1 | 48.7% (inactive)
19 | Nc1nc(-c2cccc([N+](=O)[O-])c2)c(N=Nc2ccccc2)s1 | 48.6% (inactive)
20 | COc1ccc(-c2nc3ccc(-c4nnc(SCC(=O)Nc5ccc(C(=O)/C=C/c6ccc(Cl)cc6)cc5)o4)cc3[nH]2)cc1 | 95.3% (inactive)
21 | CCCCCCCn1cc2c(NCCc3ccccc3)ncnc2n1 | 95.3% (inactive)
22 | COc1ccc(-c2nc3cc(Cl)c(Cl)cc3n2CC(=O)N=Nc2c(O)[nH]c3ccc(OC)cc23)cc1 | 69.3% (inactive)
23 | CN1CCN(Cc2ccc(NC(=O)c3cncc(C#Cc4cnn5cccnc45)c3)cc2C(F)(F)F)CC1 | -58.7% (active)
24 | Cc1cc(C)c(N2C(=O)CC(Nc3ccc(Cl)cc3Cl)C2=O)c(C)c1 (stereo not given) | 93.6% (inactive)
25 | O=S(=O)(Nc1cccc2ccccc12)c1ccc(-c2cnc(C3CC3)o2)cc1 | 21.9% (inactive)

Row | SMILES | growth
26 | CCOC(=O)c1c(N)c(C#N)cn1-c1cc(OC)c(OC)c(OC)c1 | 104% (inactive)
27 | COc1ccc([C@H]2c3[nH]c4ccccc4c3C[C@H]3C(=O)N(C4CCN(Cc5c(Cl)cccc5Cl)CC4)CC(=O)N23)c(OC)c1 | 87.2% (inactive)
28 | COc1ccc2c(c1)c(-c1cc(N)n3nc(-c4cn(C)c5ccc(OC)cc45)cc3n1)cn2C | 109% (inactive)
29 | COc1cc2c(cc1OC)C(Sc1ccc(C)cc1)c1c(nc(N)c(C#N)c1N)O2 (stereo not given) | -29% (active)
30 | Cc1ccc(NC(=O)N[C@@H](Cc2cc(F)cc(F)c2)C(=O)NC2C(=O)N3C[C@H](O)C[C@H]3C(=O)N3CCCC[C@H]3C(=O)N[C@@H](CO)C(=O)N3C[C@H](C)C[C@H]3C(=O)O[C@H]2C)c(F)c1 (stereo not given in full) | 26.9% (inactive)
31 | O=C(NCc1ncc[nH]1)c1ccc(-c2nc3ccc4[nH]ncc4c3c3c2CCCC3)cc1 | -65% (active)
32 | CCO/C=N/C1=C(C#N)C(c2ccc(F)cc2)c2sc3c(C)cccc3c2O1 (stereo not given) | 7.88% (active)
33 | c1cn2c(ccc3nc(-c4cn[nH]c4)c4c(c32)CCCC4)n1 | 62.8% (inactive)
34 | O=c1[nH]c2ccccc2cc1CSc1ccccc1Nc1nccc(-c2ccc(Cl)cc2)n1 | 97.4% (inactive)
35 | Cn1ccnc1C(=O)/C=C/c1ccc(NC(=O)c2c(F)c(F)c(F)c(F)c2F)cc1 | 94.3% (inactive)
36 | Cn1cc(CNc2nc3ccc(OC/C(=C/F)CN)cc3o2)ccc1=O | 99.2% (inactive)
37 | CC(C)(C)CC(C)(C)n1nnnc1C(Nc1nccs1)c1cc2cccc3ccc4cccc1c4c32 (stereo not given) | 96.8% (inactive)
38 | COc1ccc(-c2nn(-c3ccc(S(C)(=O)=O)cc3)cc2/C=N/O)cc1 | 100% (inactive)
39 | CCOc1cccc(-c2nc3sccn3c2-c2ccnc(S(C)(=O)=O)n2)c1 | 98.9% (inactive)
40 | O=C(c1ccc(Cl)cc1)C1[C@H](c2ccc(Cl)cc2)[C@@H](c2ccccc2)NC12C(=O)Nc1ccccc12 (stereo not given in full) | 78% (inactive)
